According to PubChem BioAssay AID1159580 (chemical genetic matrix, 2015):
In all, about 5,500 compounds went through this assay and about 2,000 (36%) were called active. Roughly 18% stayed inconclusive and do not appear here. No stated cut-off is given here; in the data, active means normalized growth mostly below about 0.91 (no sharp cut-off); inconclusive means no clear call, values can overlap the other calls; inactive means mostly above about 0.92. Some of the results follow.

Test: chemical genetic growth profiling, strain panel (AID 1159580);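 further: tested at 20 µM; growth read once vehicle control cultures reached saturation at 30 °C; 1 = growth at the plate median or of vehicle wells; lower values mean less growth of the strain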
Details: growth OD

Measured: normalized growth

CCc1ccccc1NC(C)=O
inactive: S. cerevisiae deletion strains, locus YAL013W, strain DEP1, hits give low values 1.04 | S. cerevisiae deletion strains, locus YBR229C, strain ROT2, hits give low values 1 | S. cerevisiae deletion strains, locus YDL101C, strain DUN1, hits give low values 1.01 | S. cerevisiae deletion strains, locus YDR150W, strain NUM1, hits give low values 1.01 | S. cerevisiae deletion strains, locus YEL061C, strain CIN8, hits give low values 1.02 | S. cerevisiae deletion strains, locus YGR078C, strain PAC10, hits give low values 1 | S. cerevisiae deletion strains, locus YHR030C, strain SLT2, hits give low values 1.08 | S. cerevisiae deletion strains, locus YHR087W, strain rtc3, hits give low values 1.01 | S. cerevisiae deletion strains, locus YJL187C, strain SWE1, hits give low values 1 | S. cerevisiae deletion strains, locus YJR043C, strain POL32, hits give low values 0.995 | S. cerevisiae deletion strains, locus YJR075W, strain HOC1, hits give low values 0.997 | S. cerevisiae deletion strains, locus YLR039C, strain RIC1, hits give low values 0.992 | S. cerevisiae deletion strains, locus YLR058C, strain SHM2 (second series), hits give low values 0.997 | S. cerevisiae deletion strains, locus YLR085C, strain ARP6, hits give low values 1.01 | S. cerevisiae deletion strains, locus YLR262C, strain YPT6, hits give low values 1.06 | S. cerevisiae deletion strains, locus YML094W, strain GIM5, hits give low values 1.03 | S. cerevisiae deletion strains, locus YMR219W, strain ESC1, hits give low values 1.01 | S. cerevisiae deletion strains, locus YMR263W, strain SAP30, hits give low values 0.998 | S. cerevisiae deletion strains, locus YMR307W, strain GAS1, hits give low values 0.972 | S. cerevisiae deletion strains, locus YNL153C, strain GIM3, hits give low values 1.01 | S. cerevisiae deletion strains, locus YNL298W, strain CLA4 (second series), hits give low values 1.03 | S. cerevisiae deletion strains, locus YNL322C, strain KRE1, hits give low values 0.993 | S. cerevisiae deletion strains, locus YNR030W, strain Alg12, hits give low values 1.03 | S. cerevisiae deletion strains, locus YPL055C, strain LGE1, hits give low values 0.901 | S. cerevisiae deletion strains, locus YPL241C, strain CIN2, hits give low values 1.01 | S. cerevisiae deletion strains, locus YPR135W, strain CTF4, hits give low values 1.24 | S. cerevisiae strains, strain wild type, hits give low values 0.985
